Assay outcomes: PubChem, The Scripps Research Institute Molecular Screening Center
Rows were chosen to be rich in hits. Some 1.1% of all compounds tested hit in one or more screens of this group.
NR2F2 inh: NR2F2 transcriptional activity inhibitors, primary screen, cell-based, luciferase reporter, HEK293T, luminescence | COUP transcription factor 2 (Homo sapiens), P24468 | HEK293T NGFI-A luciferase reporter | inhibition, % at 8.6 µM | 0.7% of 370,000 active | AID 686940, 2013;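 active = inhibition above a per-plate cutoff, mean inhibition of test wells between control levels plus 3 SD, cut at about 38% in these data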;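 also: cells cotransfected with COUP-TFII expression vector driving the NGFI-A reporter; 0% = median of COUP-TF2 test wells and 100% = reporter-only cells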
Target sequence (P24468 whole entry, looked up): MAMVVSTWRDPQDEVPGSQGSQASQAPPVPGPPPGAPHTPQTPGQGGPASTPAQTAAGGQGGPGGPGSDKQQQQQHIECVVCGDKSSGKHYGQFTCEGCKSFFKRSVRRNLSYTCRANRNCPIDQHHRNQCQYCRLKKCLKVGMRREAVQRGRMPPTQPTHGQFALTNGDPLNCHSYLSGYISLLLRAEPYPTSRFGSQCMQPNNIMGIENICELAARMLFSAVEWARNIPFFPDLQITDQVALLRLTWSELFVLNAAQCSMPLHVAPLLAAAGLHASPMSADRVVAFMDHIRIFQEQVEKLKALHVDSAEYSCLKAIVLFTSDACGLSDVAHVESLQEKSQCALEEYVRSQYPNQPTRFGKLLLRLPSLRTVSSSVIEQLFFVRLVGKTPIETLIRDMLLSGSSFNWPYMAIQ
NCOA1 inh: SRC1 coactivator transcriptional activity inhibitors, primary screen, cell-based, luminescence. HEK293 GAL4-SRC1 luciferase reporter. inhibition, % at 3.6 µM. 0.12% of 360,000 active. AID 588354, 2011;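 active = inhibition above the campaign mean plus 3 SD, with each screening campaign given its own cutoff, cut at about 60% in these data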;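 also: 0% = DMSO treated cells and 100% = gossypol at 36 µM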
GalR3 antag: GalR3 antagonists in HEK293 cells, primary screen, cell-based, fluorescence readout; Galanin receptor type 3 (Homo sapiens), O60755; HEK293 GalR3-CNG cAMP membrane potential fluorescence; galR3 body fused to GalR1 C-terminus; inhibition, % at 3 µM; 0.44% of 360,000 active; AID 651719, 2012;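 active = inhibition above the screen-wide average plus 3 SD, cut at about 13% in these data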;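 also: forskolin and galanin both at EC90 stimulate the cells; cAMP rise reported by CNG channel membrane potential dye signal; 0% = forskolin plus galanin with DMSO and 100% = forskolin alone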
Target sequence (O60755 1-299 limits assumed): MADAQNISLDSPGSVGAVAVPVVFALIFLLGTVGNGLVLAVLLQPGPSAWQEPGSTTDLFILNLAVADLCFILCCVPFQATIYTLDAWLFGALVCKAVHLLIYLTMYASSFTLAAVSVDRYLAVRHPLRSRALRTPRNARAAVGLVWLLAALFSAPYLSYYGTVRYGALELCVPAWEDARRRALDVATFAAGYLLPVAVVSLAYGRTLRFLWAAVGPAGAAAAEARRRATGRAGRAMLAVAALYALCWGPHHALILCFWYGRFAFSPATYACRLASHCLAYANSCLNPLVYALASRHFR
SRC3 inh: SRC3 coactivator transcriptional activity inhibitors, primary screen, cell-based, luminescence. 0.17% of 360,000 active. HEK293 GAL4-SRC3 luciferase reporter. inhibition, % at 3.6 µM. AID 588352, 2011;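 active = inhibition above a per-campaign cutoff, the mean of all compounds plus 3 SD, cut at about 60% in these data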;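 also: 0% = DMSO-treated cells and 100% = gossypol-treated cells at 36 µM; higher means less SRC3-driven luciferase light from the GAL4 reporter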
SRC2 inh: inhibition of GAL4-SRC2 driven luciferase reporter, primary screen, SRC2 inhibitor project, cell-based, luminescence. AID 651957, 2012. Nuclear receptor coactivator 2 (Homo sapiens), Q15596. HEK293 GAL4-SRC2 luciferase reporter. 0.17% of 370,000 active. inhibition, % at 9 µM;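 active = inhibition above the mean inhibition of all tested compounds plus 3 SD, set per campaign, cut at about 52% in these data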;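 also: 0% = DMSO treated cells and 100% = cells given Gossypol at 36 µM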
LRH-1 inv ag: LRH-1 (NR5A2) inverse agonists, primary screen, cell-based, luminescence, HEK293T, StAR-luciferase reporter; inhibition, % at 3.6 µM; Nuclear receptor subfamily 5 group A member 2 (Homo sapiens), O00482; 0.13% of 360,000 active; LRH-1 transfected, 24 h;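 active = inhibition above the mean inhibition of all tested compounds plus 3 SD, cut at about 73% in these data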;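 also: 0% = DMSO wells and 100% = reporter-only cells lacking LRH-1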
VP16 Luc counter: Gal4-VP16 luciferase reporter inhibitors, counter-screen for COUP-TFII antagonist project, cell-based, luminescence, HEK293. 25% of 2,500 active. inhibition, % at 8.5 µM. AID 687007, 2013. shares compounds with NR2F2 inh; in the data active = inhibition above about 13%
NR2F2 inh conf: NR2F2 transcriptional activity inhibitors, confirmation, cell-based, luciferase reporter, HEK293, triplicate | shares compounds with NR2F2 inh | 45% of 2,500 active | AID 687008, 2013 | inhibition, % at 8.5 µM | HEK293 NGFI-A luciferase reporter, luminescence;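 active = mean inhibition over three repeats above a set limit taken from the earlier primary screen, cut at about 38% in these data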;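 also: 100% = cells given the luciferase reporter alone without the COUP-TF2 vector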
Starred values were filed as active, the others as inactive; · = no result shown.

SMILES | NR2F2 inh | NCOA1 inh | GalR3 antag | SRC3 inh | SRC2 inh | LRH-1 inv ag | VP16 Luc counter | NR2F2 inh conf
c1cc(CCN2CCCC2)ccn1 | 22.5 | -6.7 | -2.0 | 3.4 | 13.7 | -5.5 | · | ·
C#CC(CC)(CC)NC(=O)Nc1ccc(OCC)cc1 | -10.6 | -7.7 | 0.0 | -22.4 | -15.5 | -7.5 | · | ·
CCS(=O)(=O)NC(C)c1nnc2n1-c1ccc(Br)cc1C(c1ccccc1Cl)=NC2 (stereo not drawn) | 8.2 | 4.5 | -1.4 | -6.3 | -12.0 | -4.6 | · | ·
COCCOC(=O)C1=C(N)Oc2c(c(=O)oc3ccccc23)[C@@]12C(=O)Nc1ccccc12 | -3.8 | -12.8 | 0.7 | -3.2 | -20.6 | -8.1 | · | ·
Fc1ccc(C[n+]2c(-c3ccccc3)cc(-c3ccccc3)cc2-c2ccccc2)cc1 | 22.7 | · | -5.2 | · | -4.5 | · | · | ·
COC(=O)C1=C(c2ccc(-c3ccccc3)c(F)c2)C[C@@H]2CC[C@H]1N2C(=O)NCCOc1ccc(OC)cc1 | 40.1* | 11.7 | -2.8 | 9.2 | 25.8 | -0.8 | 2.0 | 6.3
CC(=O)NCC1=C(c2cccc3ccccc23)C[C@@H]2CC[C@H]1N2Cc1ccco1 | -4.7 | -3.9 | -5.3 | -10.6 | -10.3 | -3.2 | · | ·
CC(C)(C)C(=O)Nc1ccc(S(=O)(=O)N2CC3CC(C2)c2cccc(=O)n2C3)cc1 (stereo not drawn) | -25.3 | -3.6 | -4.4 | -2.3 | -0.2 | 4.6 | · | ·
CC(=O)c1c(C)n(C2CCCCC2)c2ccc(O)cc12 | 51.4* | 73.2* | -10.7 | 69.4* | 25.1 | 38.3 | 16.5* | 20.1
CC(C)C1(C)N=C(c2nc3ccccc3cc2C(=O)O)NC1=O (stereo not drawn) | -2.2 | 6.1 | -1.3 | 9.4 | -6.3 | 2.1 | · | ·
C[C@@H]1O[C@@H](O[C@@H]2C=C3CCC4C(CC[C@]5(C)[C@@H](c6ccc(=O)oc6)CC[C@]45O)[C@@]3(C)CC2)[C@H](O)[C@H](O)[C@H]1O (stereo partly drawn) | 81.3* | 90.3* | 16.1* | 92.5* | 71.2* | 102.9* | 56.4* | 82.3*
C[n+]1c(-c2ccccc2)sc2ccccc21 | 15.2 | 9.9 | -3.6 | -8.2 | 4.7 | 12.5 | · | ·
C[C@@H]1CC[C@H]2[C@@H](C)C(=O)O[C@@H]3O[C@@]4(C)CC[C@@H]1[C@]32OO4 | 2.1 | 6.0 | -1.0 | -1.8 | 8.8 | 22.8 | · | ·
Cc1cc(-c2ccccc2)cc(-c2ccccc2)[n+]1CCc1ccccc1 | 37.9* | 38.8 | -5.0 | 56.6 | 17.3 | 62.6 | 15.4* | 25.9
CC1=CC2OC3CC4OC(=O)C=CC=CC(C(C)O)OCC(O)C(C)CC(=O)OCC2(CC1O)C4(C)C31CO1 (stereo not drawn) | 89.8* | 94.9* | -4.1 | 93.5* | 71.3* | 98.5* | 23.1* | 92.7*
O=[N+]([O-])c1ccccc1CCl | 13.8 | 5.0 | 1.2 | -4.2 | -7.8 | 6.2 | · | ·
C[C@@H]1C[C@@H]([C@H](O)CC2CC(=O)NC(=O)C2)C(=O)[C@@H](C)C1 | 87.5* | 92.9* | 0.4 | 93.4* | 69.9* | 103.3* | -2.4 | 67.0*
CC(=O)OC1C(=O)OCC23CCC4(C)OC4C2OC2CC(OC(=O)C=CC=CC(=O)OCCC1C)C3(C)C21CO1 (stereo not drawn) | 89.0* | 95.6* | -0.5 | 92.5* | 71.8* | 98.1* | 10.4 | 86.1*
CC(=O)OC1(C)CC(C)C(=O)C(C(O)CC2CC(=O)NC(=O)C2)C1 (stereo not drawn) | 91.4* | 95.9* | -4.9 | 95.4* | 65.2* | 103.2* | 14.8* | 84.5*
O=[N+]([O-])c1ccccc1-c1cc(-c2ccccc2)cc(-c2ccccc2)[n+]1Cc1ccccc1Cl | 56.5* | · | -12.1 | · | -22.6 | · | 13.7* | 43.8*
CCC(C)NC(=O)CCC(=O)OC1O[C@H]2OC3(C)CC[C@H]4[C@H](C)CCC(C1C)C24OO3 (stereo partly drawn) | 51.2* | 62.5* | -11.4 | 76.8* | 9.8 | 91.4* | 12.3 | 49.2*
Cn1c(=O)[nH]c2nncnc2c1=O | -1.9 | -3.4 | -2.2 | 11.2 | -0.8 | 5.0 | · | ·
CCC(C)C(NC(=O)CCCNC(=O)CCC(=O)OC1O[C@H]2OC3(C)CC[C@H]4[C@H](C)CCC(C1C)C24OO3)C(=O)O (stereo partly drawn) | 49.2* | 47.5 | -4.4 | 68.2* | -24.2 | 89.8* | -1.2 | 46.5*
CC(=O)O[C@H]1CC[C@]2(C)C3CC[C@@]4(C)C(C[C@@H](O)[C@@H]4O)C3[C@@H](OC(C)=O)C[C@H]2C1 (stereo partly drawn) | 8.9 | -0.5 | -6.3 | 6.1 | -9.7 | 14.1 | · | ·
CC(=O)OC1CC(OC2C(O)CC(OC3C(O)CC(OC4CCC5(C)C(CCC6C5CCC5(C)C(C7=CC(=O)OC7)CCC65O)C4)OC3C)OC2C)OC(C)C1OC1OC(CO)C(O)C(O)C1O (stereo not drawn) | 76.5* | 91.5* | 21.8* | 89.3* | 60.3* | 98.8* | 56.4* | 77.7*
CSc1nc2ccccc2c(=O)n1-c1cccnc1 | 10.4 | -8.8 | -3.5 | -3.9 | 18.8 | 3.8 | · | ·
C[n+]1ccc(-c2ccccc2)c2ccccc21 | 40.0* | -6.3 | -5.9 | 19.6 | 11.8 | 31.5 | -2.0 | 13.7
Cc1ccc(N(C)C(=O)Oc2ccc(C(=O)c3ccc(Cl)cc3)cc2)cc1 | 0.3 | -7.0 | 1.7 | 13.0 | 10.4 | 2.8 | · | ·
Nc1ncnc2c1ccn2[C@@H]1O[C@H](CO)[C@@H](O)[C@H]1O | 63.7* | 81.8* | -6.3 | 89.2* | 63.6* | 102.6* | 32.1* | 50.6*
C[C@@H]1O[C@@H](O[C@@H]2C=C3CC[C@@H]4C(CC[C@]5(C)[C@@H](c6ccc(=O)oc6)CC[C@]45O)[C@@]3(C)CC2)[C@H](O)[C@H](O)[C@H]1O (stereo partly drawn) | 72.6* | 93.3* | 32.5* | 91.3* | 58.1* | 99.5* | 54.8* | 80.5*
